For assay [1], the target named is Glutathione peroxidase 1 (Homo sapiens) (UniProt P07203). Put plainly: Primary qHTS Assay for Inhibitors of Recombinant Selenoprotein Glutathione Peroxidase 1 (GPX1) (AID 1845191). Also: nearly all actives have a fitted effect of over 65% in size. The procedure, abridged: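 Recombinant GPX1 (10 nM final) was preincubated with compound for 30 min at room temperature, then reacted with 1 mM GSH, 0.5 mM CHP, 0.5 mM NADPH and 100 nM glutathione reductase; NADPH fluorescence (340/450 nm) was read at 0 and 15 min.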
Chain of Glutathione peroxidase 1 (Homo sapiens) (P07203 whole entry, looked up): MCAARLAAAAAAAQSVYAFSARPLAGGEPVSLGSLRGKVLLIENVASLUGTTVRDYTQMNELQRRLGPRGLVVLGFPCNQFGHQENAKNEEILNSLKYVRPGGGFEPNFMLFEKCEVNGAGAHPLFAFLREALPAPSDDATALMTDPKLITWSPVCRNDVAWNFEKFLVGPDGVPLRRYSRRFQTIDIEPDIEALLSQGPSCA

Assay [2] concerns the target Phospholipid hydroperoxide glutathione peroxidase GPX4 (Homo sapiens) (UniProt P36969). Put plainly: Primary qHTS Assay for Inhibitors of Recombinant Selenoprotein Glutathione Peroxidase 4 (GPX4) (AID 1845192). Also: nearly all actives have a fitted effect of over 65% in size. Also: potency is read from the fitted curve at half-maximal effect. Put shortly:
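GR-coupled readout: 100 nM GR, 1 mM GSH, 0.5 mM NADPH; NADPH fluorescence (ex 340/em 450 nm) read at t=0 and after 15 min RT. GPX4 200 nM, preincubated 30 min with compound; substrate 0.5 mM CHP.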

For assay [3], the target named is Luciferin 4-monooxygenase (Photinus pyralis) (UniProt P08659). Put plainly: Primary firefly luciferase (FLuc) qHTS assay for identification of artifact compounds. (AID 1845220). Also: nearly all actives have a fitted effect of over 60% in size. The procedure, abridged:
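qHTS, 15 min compound preincubation with substrate (10 uM luciferin, 10 uM ATP) at RT, then 10 nM FLuc; 5 min; luminescence; % inhibition vs no-enzyme/DMSO controls, 4-parameter Hill fit.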

For assay [4], the system named is Nanoluciferase (engineered Oplophorus gracilirostris luciferase). Put plainly: Primary Nanoluciferase (NLuc) qHTS assay for identification of artifact compounds. (AID 1845222). Also: series mostly up to about 54 µM. The procedure, abridged: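 Luminescence read-out of secreted NLuc in S16 cell conditioned medium (1:55); compounds tested with 15 min RT preincubation, then Nano-Glo substrate 1:100, 5 min. % inhibition vs no-enzyme and DMSO controls, 4-parameter Hill fit.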

A short description of assay [5]: Primary redox qHTS assay for identification of artifact compounds. (AID 1845223). Also: potency is read from the fitted curve at half-maximal effect. Put shortly:
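Amplex Red (25 uM) and HRP (250 mU/mL) in HBSS, with compounds for 15 min, then 250 uM DTT for 30 min, room temperature, dark. Fluorescence 525/598 nm read; normalized to DMSO and 10 uM DA3003; Hill fit.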

A short description of assay [6]: Primary fluorescence-based thiol-reactive (MSTI) qHTS assay for identification of artifact compounds. (AID 1845221). Also: nearly all actives have a fitted effect of over 65% in size. Also: potency is read from the fitted curve at half-maximal effect. Put shortly: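 Thiol-reactive compounds detected by quenching of 4 uM MSTI fluorescence (525/598 nm) after 1 h room-temperature dark incubation in PBS pH 7.4, 2% DMSO. qHTS titration; percent inhibition Hill-fitted against Acetyl-MSTI/MSTI controls.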

Results filed as inconclusive are left out. The source made the active and inactive calls. Calls follow the shape of the dose curve; as a rule, active = well fitted curve in the direction sought with a large enough effect; inconclusive = small, poorly fitted or top-dose-only effect, or another doubt; inactive = no such curve, though single readings can be large; an effect the other way counts as inactive or inconclusive.

Chain of Phospholipid hydroperoxide glutathione peroxidase GPX4 (Homo sapiens) (P36969 whole entry, looked up): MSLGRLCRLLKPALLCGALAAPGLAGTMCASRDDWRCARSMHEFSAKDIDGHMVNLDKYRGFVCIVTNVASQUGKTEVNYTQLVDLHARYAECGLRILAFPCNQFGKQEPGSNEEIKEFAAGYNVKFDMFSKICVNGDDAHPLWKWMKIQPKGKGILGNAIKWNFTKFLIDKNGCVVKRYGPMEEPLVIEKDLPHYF

Take `C=C1CC2OC(=O)C(=C)C2C(O)/C=C(\C)CCC1O` (stereo not drawn): the Potency result in assay [1], in assay [2], in assay [3], in assay [4] and in assay [5] was “inactive” in each case.
Turning to `Cc1c(C(=O)NCc2cccnc2)nn(-c2ccc(Cl)cc2Cl)c1-c1ccc(Cl)cc1`, the Potency result in assay [1], in assay [2], in assay [3], in assay [4] and in assay [5] was “inactive” in each case.
Consider `CN1CCc2cc3c(cc2C(=O)Cc2cc4c(cc2C1)OCO4)OCO3`, for which the Potency entry in assay [1], in assay [2], in assay [3], in assay [4] and in assay [5] was “inactive” in each case.
In the case of `O=C(Nc1ccccc1C(=O)Nc1ccc(CCO)cc1)c1ccc([N+](=O)[O-])cc1`, the Potency result in assay [1], in assay [2], in assay [4] and in assay [5] was “inactive” in each case.
Consider `CC1=C(C(=O)OC2CCCCC2)C(c2ccc([N+](=O)[O-])cc2)C2=C(CC(C)(C)CC2=O)N1` (stereo not drawn), for which the Potency entry in assay [1], in assay [2] and in assay [6] was “inactive” each time. Further, the Potency in assay [5] was 2.12 µM (active).
On to `CC(=O)OC1CCC2(C)C(CCC3(C)C2CC=C2C4C(C)C(C)CCC4(C)CCC23C)C1(C)C(=O)O` (stereo not drawn), for which the Potency result in assay [1], in assay [2], in assay [6], in assay [4] and in assay [5] was “inactive” in each case.
With `CC#C[C@@H](CC(=O)O)c1ccc(OCc2cccc(-c3ccc(C(F)(F)F)cc3)c2)cc1`, the Potency entry in assay [1], in assay [6], in assay [4] and in assay [5] was “inactive” throughout. In addition, the Potency in assay [2] was 5.7 µM (active).
For `CN[C@@H]1[C@H](O[C@H]2[C@H](O[C@@H]3[C@@H](O)[C@H](O)[C@@H](N=C(N)N)[C@H](O)[C@H]3N=C(N)N)O[C@@H](C)[C@]2(O)CO)O[C@@H](CO)[C@H](O)[C@H]1O`, the Potency entry in assay [1], in assay [3], in assay [6], in assay [4] and in assay [5] was “inactive” in each case.
In the case of `Cc1cc(C(C)Nc2ccccc2C(=O)O)c2nc(N3CCOCC3)cc(=O)n2c1` (stereo not drawn), the Potency result in assay [1], in assay [2] and in assay [4] was “inactive” throughout.
As for `O=C(Nc1ccc(Cl)cc1)Nc1cccc(-c2cccc(N3CCCC3)n2)c1`, the Potency result in assay [1], in assay [2], in assay [6], in assay [4] and in assay [5] was “inactive” each time.
As for `CC1(C)Oc2ncnc(N)c2N=C1c1ccc(C23CCC(CC(=O)O)(CC2)CC3)cc1`, the Potency result in assay [1], in assay [2], in assay [6], in assay [4] and in assay [5] was “inactive” in each case.
As to `CN1CC2CN(c3ccc4oc5ccccc5c(=O)c4c3)CC2C1` (stereo not drawn), the Potency result in assay [1], in assay [2], in assay [4] and in assay [5] was “inactive” each time.
Regarding `O=C(NCC(=O)N1CCCC1)Nc1ccc2cnccc2c1`, the Potency result in assay [1], in assay [3], in assay [6], in assay [4] and in assay [5] was “inactive” in each case.
For the compound `CC(C)S(=O)(=O)c1ccc2nccc(Nc3ccc4scnc4c3)c2c1`, the Potency result in assay [1], in assay [3], in assay [6], in assay [4] and in assay [5] was “inactive” in each case.
For `O=C(Nc1nnc(-c2ccc3c(c2)OCCO3)o1)C1CCCCC1`, the Potency entry in assay [1], in assay [2], in assay [6], in assay [4] and in assay [5] was “inactive” throughout.
Turning to `COc1ccc2cc(-c3cc(-c4cc(Cl)cc(Cl)c4)nn3C(C)c3ccc(C(=O)NCCC(=O)O)cc3)ccc2c1` (stereo not drawn), the Potency result in assay [1], in assay [3], in assay [6], in assay [4] and in assay [5] was “inactive” throughout.
Take `CC(C)S(=O)(=O)NC[C@@H]1CC(c2ccc(N3CCCC3)c(F)c2)=NO1`: the Potency entry in assay [1], in assay [2], in assay [4] and in assay [5] was “inactive” in each case.
As to `COC1CCN(c2cccc(-c3cc(NC(C)=O)nc(-n4nc(C)cc4C)n3)n2)CC1`, the Potency result in assay [1], in assay [2], in assay [6], in assay [4] and in assay [5] was “inactive” in each case.
As to `CCCN1CCC=C(c2cc(-c3ccc(C)cc3)no2)C1`, the Potency entry in assay [1], in assay [2], in assay [6], in assay [4] and in assay [5] was “inactive” in each case.
For the compound `CC(C)Nc1nc(Nc2ccccc2)nc(-c2ccccc2)n1`, the Potency result in assay [1], in assay [2], in assay [6], in assay [4] and in assay [5] was “inactive” in each case.
With `CC(C)NC(=O)COc1cccc(-c2nc(Nc3ccc4[nH]ncc4c3)c3ccccc3n2)c1`, the Potency entry in assay [1], in assay [3], in assay [6], in assay [4] and in assay [5] was “inactive” each time.
For the compound `Cc1ccc(O)cc1Nc1ccnc(Nc2cccc(C(N)=O)c2)n1`, the Potency entry in assay [1], in assay [2], in assay [6], in assay [4] and in assay [5] was “inactive” throughout.
For the compound `CC(C)=CCc1cc2c(cc1O)OC[C@H]1c3ccc(O)cc3O[C@@H]21`, the Potency entry in assay [1], in assay [2], in assay [4] and in assay [5] was “inactive” in each case.
As to `CCOC(=O)c1csc(Nc2ccc(Cl)cc2)n1`, the Potency result in assay [1], in assay [2], in assay [6], in assay [4] and in assay [5] was “inactive” throughout.
As for `CC(C)(C)c1ccc(C(=O)Nc2cn3cc(-n4ccnc4)ccc3n2)cc1`, the Potency entry in assay [1], in assay [2], in assay [6], in assay [4] and in assay [5] was “inactive” each time.
Turning to `Cn1ncnc1[C@@H]1c2n[nH]c(=O)c3cc(F)cc(c23)N[C@H]1c1ccc(F)cc1`, the Potency result in assay [1], in assay [3], in assay [6], in assay [4] and in assay [5] was “inactive” each time.
On to `C=C1C(=O)O[C@@H]2/C=C(\CO)CC/C=C(/C=O)C[C@H](O)[C@@H]12`, for which the Potency result in assay [1], in assay [2], in assay [4] and in assay [5] was “inactive” each time. The Potency in assay [6] was 11.9 µM (active).
Consider `COc1ccccc1C(=O)Nc1cccc(NC(=O)c2cccc(C)c2)c1`, for which the Potency entry in assay [1], in assay [2], in assay [6], in assay [4] and in assay [5] was “inactive” in each case.
For the compound `COc1ccccc1-c1ccc(-c2cn(C(=O)N3CCCCC3Cc3ccccc3)nn2)cc1` (stereo not drawn), the Potency entry in assay [1], in assay [2], in assay [6], in assay [4] and in assay [5] was “inactive” throughout.
For `O=C(O)c1cccc(-c2ccc(-c3cn(C(=O)N4CCCCC4Cc4ccccc4)nn3)cc2)c1` (stereo not drawn), the Potency entry in assay [1], in assay [2], in assay [6], in assay [4] and in assay [5] was “inactive” in each case.

For the origin of these results see PubChem BioAssay (NCATS).
